For this experiment, the system named is MILI (PIWIL2) piRISC loaded with L1MC piRNA (26 nt). In words: pre-steady-state target cleavage rate (min^-1); guide: L1MC piRNA 5'p-UAACUAAAUACUAUGCAAGCUGUAGG; MIWI and MILI are mouse PIWI proteins and EfPiwi is from a freshwater sponge; tags in brackets are library labels; higher = faster piRNA-guided slicing of the target. The gist of the method: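 Using HEPES–potassium acetate buffer at 33 °C, 1 nM active affinity-purified piRISC with a single synthetic guide was mixed with 0.1 nM transcribed, DNA-blocked target RNA library for 0–8 or 0–960 min, with or without 500 nM GTSF1 partner protein. Uncleaved targets were sequenced and normalised to depth and to weakly complementary targets, and three trials were pooled with k3 capped at 0.0001 min^-1. A burst-and-steady-state fit gave the pre-steady-state cleavage rate.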

Setting [1] is: auxiliary factor: 500 nM mouse GTSF1.
Setting [2] is: auxiliary factor: none (no GTSF1).

± gives the standard deviation.

On to UCCUGGAUGUCGUUGCAUGGUAUUUAGUUA, for which the “pre-steady-state target cleavage rate” value by setting is: under setting [1], 0.0354 ± 0.01; under setting [2], 0.00854 ± 0.0034.
The like results for UCCUGGUACAGACUUGCAUAGUAUUUAGUUA were, in that order, 0.228 ± 0.042 and 0.00755 ± 0.0044.
The like results for UCCUGGAUGUGCUUGCAAUGUAUUUAGUUA were, in that order, 0.0104 ± 0.005 and 0.0111 ± 0.0028.
Regarding UCCUGGAUGUGCUUGGAUAGUAUUAAGUUA, the “pre-steady-state target cleavage rate” value under setting [1] is 0.0647 ± 0.018 and the “pre-steady-state target cleavage rate” value under setting [2] was 0.00591 ± 0.0023.
The corresponding values for UCCUGGAUGUGCUUGCAUAGUAAUUUAGUUA are 0.0286 ± 0.01 and 0.0056 ± 0.0026.
The corresponding values for UCCUGGAACAGCUUGAUAGUAUUUAGUUA are 0.11 ± 0.013 and 0.00612 ± 0.0022.
The like results for UCCUGGUACAGCAACCAUAGUAUUUAGUUA were, in that order, 0.286 ± 0.042 and 0.00442 ± 0.0027.
With UCCUGCUACAGCUUGGAUAGUAUUUAGUUA, the “pre-steady-state target cleavage rate” value reads like this: under setting [1], 0.296 ± 0.017; under setting [2], 0.0119 ± 0.0026.
The like results for UCCUGGAUCACGCUUGCAUAGUAUUUAGUUA were, in that order, 0.205 ± 0.018 and 0.00715 ± 0.0036.
The like results for UCCUGGUACAGCUUGGAUAGUAUUUUGUUA were, in that order, 0.0944 ± 0.022 and 0.00486 ± 0.0048.
As for UCCUGGAUGUCCUAGCAUAGUAUUUAGUUA, the “pre-steady-state target cleavage rate” value is 0.0817 ± 0.015 under setting [1] and 0.00379 ± 0.002 under setting [2].
The corresponding values for UCCUGGAUGUCCUUGCAUAGUAUUGUAGUUA are 0.102 ± 0.023 and 0.0041 ± 0.003.
The like results for UCCUGGAUGUGCUUGCAAAGUAUUAAGUUA were, in that order, 0.0349 ± 0.0076 and 0.0052 ± 0.0026.
The corresponding values for UCCUGGAUGUGGUUGGAUAGUAUUUAGUUA are 0.109 ± 0.019 and 0.00858 ± 0.0028.
For UCCUGGAUGUCGAUGCAUAGUAUGUUAGUUA, the “pre-steady-state target cleavage rate” value runs as follows: under setting [1], 0.0347 ± 0.0076; under setting [2], 0.00559 ± 0.0031.
The like results for UCCUGGAUGUCGUUGCAUAUUAUUUAGUUA were, in that order, 0.0246 ± 0.0061 and 0.00364 ± 0.0023.
Take UCCUGGUACAGGUUGCAUAGUAUUUACAAA: the “pre-steady-state target cleavage rate” value was 0.0239 ± 0.011 under setting [1] and 0.00315 ± 0.003 under setting [2].
The corresponding values for UCCUGGAUGUCGUUGCAUAGUGUUUAGUUA are 0.0461 ± 0.01 and 0.00452 ± 0.0029.
The corresponding values for UCCUGGUACAGCUUGCAAUCUAUUUAGUUA are 0.0377 ± 0.013 and 0.00455 ± 0.0036.
The like results for UCCUGGAUGUCCUUGGUUAGUAUUUAGUUA were, in that order, 0.0867 ± 0.022 and 0.00681 ± 0.0022.
As to UCCUGGAUGUCGAAGCAUGGUAUUUAGUUA, the “pre-steady-state target cleavage rate” value turned out to be 0.0111 ± 0.0048 under setting [1] and 0.00436 ± 0.0021 under setting [2].
As for UCCUGGAUGUCGAUGCAUCGUAUUUAGUUA, the “pre-steady-state target cleavage rate” value is, setting by setting: under setting [1], 0.0238 ± 0.0073; under setting [2], 0.00865 ± 0.0025.
The like results for UCCUGGAUGUCCUUGCAAAGUAUAUAGUUA were, in that order, 0.0544 ± 0.014 and 0.00539 ± 0.002.
The like results for UCCUCCUACAGCUUGAUAGUAUUUAGUUA were, in that order, 0.147 ± 0.014 and 0.00404 ± 0.0022.
The corresponding values for UCCUGGAACAGCUUGGAUAGUAUUUAGUAA are 0.198 ± 0.023 and 0.00431 ± 0.0019.
With UCCUGGAUGUCGUUGCAUAGUAAUUUGUUA, the “pre-steady-state target cleavage rate” value runs as follows: under setting [1], 0.00776 ± 0.005; under setting [2], 0.00315 ± 0.0027.
On to UCCUGGAUGUGCUUGCUAUGUAUUUAGUUA, for which the “pre-steady-state target cleavage rate” value under setting [1] came to 0.00774 ± 0.0037 and the “pre-steady-state target cleavage rate” value under setting [2] was 0.00498 ± 0.0024.
The corresponding values for UCCUGGAUCAGCAUGCAUAGUAUUUACUUA are 0.126 ± 0.016 and 0.00358 ± 0.0024.
The corresponding values for UCCUGGAUCAGCUAGCAUUGUAUUUAGUUA are 0.107 ± 0.014 and 0.00287 ± 0.0024.
The corresponding values for UCCUGGAUGUCGUUGCAGAGUAUUUAGUUA are 0.0117 ± 0.0043 and 0.0038 ± 0.0022.
Regarding UCCUGGAUGUCCUUGCAUAGUAGUUUAGUUA, the “pre-steady-state target cleavage rate” value reads like this: under setting [1], 0.0394 ± 0.014; under setting [2], 0.00805 ± 0.0029.
The like results for UCCUGGAUGUCCUUGCAUUGUAUUUAGUUA were, in that order, 0.0543 ± 0.012 and 0.00683 ± 0.002.
The corresponding values for UCCUGGAUCAGCUUGCAUAGUAUUUAGUGUA are 0.271 ± 0.023 and 0.00832 ± 0.0026.
The like results for UCCUGGAUCAGCUUGCAUAGUUAUUUAGUUA were, in that order, 0.00888 ± 0.004 and 0.00454 ± 0.0027.
With UCCUGGAUGUCCUUGCAUAGUAUUCAGUUA, the “pre-steady-state target cleavage rate” value runs as follows: under setting [1], 0.0755 ± 0.018; under setting [2], 0.00338 ± 0.0028.
The corresponding values for UCCUGGUACUGCUUGGAUAGUAUUUAGUUA are 0.179 ± 0.029 and 0.00767 ± 0.0042.
The like results for UCCUGGAUGUCCUUGCAUAGUAUAAAGUUA were, in that order, 0.0673 ± 0.015 and 0.00312 ± 0.0028.
The like results for UCCUGGAUGUCGUUGCUUAGUAUAUAGUUA were, in that order, 0.0611 ± 0.014 and 0.0122 ± 0.0029.
Turning to UCCUGGAUCAGCAUGGAUAGUAUUUAGUUA, the “pre-steady-state target cleavage rate” value under setting [1] amounted to 0.19 ± 0.0097 and the “pre-steady-state target cleavage rate” value under setting [2] was 0.0106 ± 0.0024.
Regarding UCCUGGAUGUCCUAGCAUAGUUUUUAGUUA, the “pre-steady-state target cleavage rate” value under setting [1] came to 0.0106 ± 0.0049 and the “pre-steady-state target cleavage rate” value under setting [2] was 0.00512 ± 0.0022.
The corresponding values for UCCUGGAUCAGCUUGCUAAGUAUUUAGUUA are 0.0871 ± 0.012 and 0.0065 ± 0.0021.
The like results for UCCUGGAUCAGCUUGCUUAGUAUUUAGUAA were, in that order, 0.218 ± 0.012 and 0.00347 ± 0.0021.
The corresponding values for UCCUGGAUGUGCUAGCAUAGUAAUUAGUUA are 0.0614 ± 0.011 and 0.00598 ± 0.0021.
Regarding UCCUGGAUGAGCAUGCAUAGUUUUUAGUUA, the “pre-steady-state target cleavage rate” value runs as follows: under setting [1], 0.0197 ± 0.0099; under setting [2], 0.00788 ± 0.0023.
As for UCCUGGAACAGCUUGCAUAGAUUUUAGUUA, the “pre-steady-state target cleavage rate” value under setting [1] came to 0.0289 ± 0.0057 and the “pre-steady-state target cleavage rate” value under setting [2] was found to be 0.003 ± 0.0026.
As to UCCUGGAUCAGCUAGCAUAGAAUUUAGUUA, the “pre-steady-state target cleavage rate” value reads like this: under setting [1], 0.0367 ± 0.0066; under setting [2], 0.00247 ± 0.0025.
The corresponding values for UCCUGGAUGAGCUUGGAUAGUUUUUAGUUA are 0.0261 ± 0.0072 and 0.00424 ± 0.0026.
The like results for UCCUGGAUGUCGUUGCAUAGUAUUUGGUUA were, in that order, 0.145 ± 0.031 and 0.00722 ± 0.003.
The corresponding values for UCCUGGAUGUGCAUGCAUAGUAUUAAGUUA are 0.122 ± 0.017 and 0.00463 ± 0.0027.
Take UCCUGGAUCAGCUUGCAUUGUUUUUAGUUA: the “pre-steady-state target cleavage rate” value by setting is: under setting [1], 0.0121 ± 0.0054; under setting [2], 0.00431 ± 0.0023.
As for UCCUGGUACAGGUUGCAUAGUAAUUAGUUA, the “pre-steady-state target cleavage rate” value under setting [1] was determined as 0.325 ± 0.041 and the “pre-steady-state target cleavage rate” value under setting [2] was found to be 0.00664 ± 0.0029.
The like results for UCCUGGAUGUGCUUGGUAAGUAUUUAGUUA were, in that order, 0.00666 ± 0.0036 and 0.00551 ± 0.0023.
The corresponding values for UCCUGGAUGUCGAUGCAUAGUAUUUACGUUA are 0.158 ± 0.033 and 0.00337 ± 0.0029.
The like results for UCCUGGAUGAGCUUGCUUAGUAUUUACUUA were, in that order, 0.124 ± 0.031 and 0.00394 ± 0.0031.
As for UCCUGGAUGAGCUUGGUAAGUAUUUAGUUA, the “pre-steady-state target cleavage rate” value turned out to be 0.009 ± 0.0036 under setting [1] and 0.00405 ± 0.0023 under setting [2].

The values are drawn from the supplement of paper PMC10338343.
